These results are taken from publication PMC2807882, “Conservation of DNA-binding specificity and oligomerisation properties within the p53 family”.

Among the targets are Hsp53 (Homo sapiens, UniProt P04637 1-393); Xlp53 (Xenopus laevis, UniProt Q7T1D0 1-362); Mmp53 (Mus musculus, UniProt P02340 1-390).
Assay in all cases: fluorescence anisotropy competition titration; 25 mM sodium phosphate (purification buffer pH 7.2), 225 mM NaCl, 10% v/v glycerol, 5 mM DTT, 0.2 mg/mL BSA, 22 C; low values mean tight binding
Common to all, as to details: protein: recombinant; tags: N-terminal 6xHis-lipoyl-TEV tag, cleaved; chain copies: 4; dsDNA, one strand shown
In general terms: Polarisation of emitted light reports the rotation of a fluorescent probe.

The target in a further test is T1, Dmp53 (Drosophila melanogaster, UniProt Q9N6D8 1-385).
T1 sequence: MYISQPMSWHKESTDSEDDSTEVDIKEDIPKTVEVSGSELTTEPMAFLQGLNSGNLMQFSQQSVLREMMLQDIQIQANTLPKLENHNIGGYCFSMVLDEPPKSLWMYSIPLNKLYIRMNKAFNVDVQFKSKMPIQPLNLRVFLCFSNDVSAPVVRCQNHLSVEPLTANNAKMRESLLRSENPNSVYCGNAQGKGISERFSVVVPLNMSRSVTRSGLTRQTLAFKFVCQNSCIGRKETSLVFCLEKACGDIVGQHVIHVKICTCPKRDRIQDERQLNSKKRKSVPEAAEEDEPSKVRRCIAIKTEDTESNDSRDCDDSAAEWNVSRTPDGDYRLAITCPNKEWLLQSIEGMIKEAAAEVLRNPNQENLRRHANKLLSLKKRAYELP

A further test addresses T2, Drp53 (Danio rerio, UniProt P79734 1-373).
T2 sequence: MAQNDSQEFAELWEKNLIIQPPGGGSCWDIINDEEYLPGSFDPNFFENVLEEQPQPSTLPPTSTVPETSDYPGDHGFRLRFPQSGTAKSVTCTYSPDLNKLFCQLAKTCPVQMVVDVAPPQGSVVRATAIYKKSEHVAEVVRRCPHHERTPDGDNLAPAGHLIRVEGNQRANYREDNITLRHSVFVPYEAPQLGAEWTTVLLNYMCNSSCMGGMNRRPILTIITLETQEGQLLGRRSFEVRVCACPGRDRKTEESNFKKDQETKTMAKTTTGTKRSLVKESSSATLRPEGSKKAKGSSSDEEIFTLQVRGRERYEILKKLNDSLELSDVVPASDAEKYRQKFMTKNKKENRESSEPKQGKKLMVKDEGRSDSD

For a further test, the target named is T3, ΔNp63α (Homo sapiens, UniProt Q9H3D4-2 1-586).
T3 sequence: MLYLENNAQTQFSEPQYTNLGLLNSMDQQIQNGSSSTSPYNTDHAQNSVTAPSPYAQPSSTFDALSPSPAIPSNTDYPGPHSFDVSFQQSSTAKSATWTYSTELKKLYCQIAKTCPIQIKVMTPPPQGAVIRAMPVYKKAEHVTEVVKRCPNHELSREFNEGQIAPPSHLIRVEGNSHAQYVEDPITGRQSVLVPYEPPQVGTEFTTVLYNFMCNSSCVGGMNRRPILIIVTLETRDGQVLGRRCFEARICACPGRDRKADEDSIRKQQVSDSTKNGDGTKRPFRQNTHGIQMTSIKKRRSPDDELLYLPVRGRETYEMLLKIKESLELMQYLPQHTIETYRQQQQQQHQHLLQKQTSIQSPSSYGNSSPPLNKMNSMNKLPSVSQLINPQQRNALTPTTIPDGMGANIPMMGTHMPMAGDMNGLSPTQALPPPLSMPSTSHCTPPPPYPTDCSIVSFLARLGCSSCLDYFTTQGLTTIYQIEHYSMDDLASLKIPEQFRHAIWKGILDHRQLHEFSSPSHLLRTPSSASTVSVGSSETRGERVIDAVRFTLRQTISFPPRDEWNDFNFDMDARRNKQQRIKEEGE

The next test concerns the target T4, ΔNp63β (Homo sapiens, UniProt Q9H3D4-4 1-461).
T4 sequence: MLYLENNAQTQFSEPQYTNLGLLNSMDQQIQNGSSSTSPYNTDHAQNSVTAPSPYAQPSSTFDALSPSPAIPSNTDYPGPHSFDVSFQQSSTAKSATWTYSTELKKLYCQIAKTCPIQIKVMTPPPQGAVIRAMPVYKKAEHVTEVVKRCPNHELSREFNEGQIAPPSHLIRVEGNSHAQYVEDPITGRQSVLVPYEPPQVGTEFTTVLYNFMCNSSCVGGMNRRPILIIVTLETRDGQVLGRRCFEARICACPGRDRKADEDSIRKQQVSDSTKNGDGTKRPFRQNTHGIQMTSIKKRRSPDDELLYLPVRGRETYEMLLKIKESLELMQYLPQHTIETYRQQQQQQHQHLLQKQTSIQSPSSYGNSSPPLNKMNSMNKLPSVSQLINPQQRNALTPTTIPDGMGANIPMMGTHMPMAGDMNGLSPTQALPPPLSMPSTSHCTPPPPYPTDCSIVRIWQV

A further test deals with T5, ΔNp63γ (Homo sapiens, UniProt Q9H3D4-6 1-393).
T5 sequence: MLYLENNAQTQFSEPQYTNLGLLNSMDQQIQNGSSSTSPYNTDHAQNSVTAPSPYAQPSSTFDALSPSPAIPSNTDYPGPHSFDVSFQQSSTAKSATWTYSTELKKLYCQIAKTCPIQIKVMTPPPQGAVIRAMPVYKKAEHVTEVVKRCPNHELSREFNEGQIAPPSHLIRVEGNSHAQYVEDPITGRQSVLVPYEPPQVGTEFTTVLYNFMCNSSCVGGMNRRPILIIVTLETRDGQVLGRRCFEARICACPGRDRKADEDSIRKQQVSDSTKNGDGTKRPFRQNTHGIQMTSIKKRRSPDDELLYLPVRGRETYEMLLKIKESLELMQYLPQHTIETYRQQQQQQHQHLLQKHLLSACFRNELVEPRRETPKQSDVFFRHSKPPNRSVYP

In a further test the target is T6, ΔNp73β (Homo sapiens, UniProt O15350-9 1-450).
T6 sequence: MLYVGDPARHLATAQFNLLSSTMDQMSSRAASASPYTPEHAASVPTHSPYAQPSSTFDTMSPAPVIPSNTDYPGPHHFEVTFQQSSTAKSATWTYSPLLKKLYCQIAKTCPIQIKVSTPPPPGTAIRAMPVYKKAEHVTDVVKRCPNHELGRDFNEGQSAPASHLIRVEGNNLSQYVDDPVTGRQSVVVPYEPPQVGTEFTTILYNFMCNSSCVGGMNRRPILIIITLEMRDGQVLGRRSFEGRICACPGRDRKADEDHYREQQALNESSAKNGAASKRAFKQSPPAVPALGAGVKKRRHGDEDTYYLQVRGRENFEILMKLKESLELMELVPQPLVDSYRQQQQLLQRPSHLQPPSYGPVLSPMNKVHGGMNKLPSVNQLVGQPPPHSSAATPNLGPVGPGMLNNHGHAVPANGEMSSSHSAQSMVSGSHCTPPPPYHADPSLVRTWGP

The next test addresses T7, p73CT (Homo sapiens, UniProt O15350 104-383).
T7 sequence: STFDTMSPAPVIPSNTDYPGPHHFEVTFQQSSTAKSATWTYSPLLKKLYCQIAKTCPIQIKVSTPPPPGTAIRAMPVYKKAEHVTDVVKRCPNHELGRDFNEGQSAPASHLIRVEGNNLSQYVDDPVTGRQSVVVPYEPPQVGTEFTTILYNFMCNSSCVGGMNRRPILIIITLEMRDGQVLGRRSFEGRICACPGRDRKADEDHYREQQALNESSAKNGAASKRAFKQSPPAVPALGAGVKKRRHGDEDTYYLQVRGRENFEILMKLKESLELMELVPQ

Hsp53, sequence (P04637 whole entry): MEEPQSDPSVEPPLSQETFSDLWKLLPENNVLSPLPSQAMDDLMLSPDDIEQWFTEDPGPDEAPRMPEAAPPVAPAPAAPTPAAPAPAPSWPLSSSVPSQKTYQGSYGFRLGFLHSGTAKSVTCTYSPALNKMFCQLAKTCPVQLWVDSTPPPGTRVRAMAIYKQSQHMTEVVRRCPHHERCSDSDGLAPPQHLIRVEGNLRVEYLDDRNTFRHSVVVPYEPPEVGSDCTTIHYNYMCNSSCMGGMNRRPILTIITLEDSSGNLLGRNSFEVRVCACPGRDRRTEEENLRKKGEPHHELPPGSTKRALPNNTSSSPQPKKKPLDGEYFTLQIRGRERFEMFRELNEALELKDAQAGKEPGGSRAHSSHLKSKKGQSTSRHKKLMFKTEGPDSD
Mmp53, sequence (P02340 whole entry): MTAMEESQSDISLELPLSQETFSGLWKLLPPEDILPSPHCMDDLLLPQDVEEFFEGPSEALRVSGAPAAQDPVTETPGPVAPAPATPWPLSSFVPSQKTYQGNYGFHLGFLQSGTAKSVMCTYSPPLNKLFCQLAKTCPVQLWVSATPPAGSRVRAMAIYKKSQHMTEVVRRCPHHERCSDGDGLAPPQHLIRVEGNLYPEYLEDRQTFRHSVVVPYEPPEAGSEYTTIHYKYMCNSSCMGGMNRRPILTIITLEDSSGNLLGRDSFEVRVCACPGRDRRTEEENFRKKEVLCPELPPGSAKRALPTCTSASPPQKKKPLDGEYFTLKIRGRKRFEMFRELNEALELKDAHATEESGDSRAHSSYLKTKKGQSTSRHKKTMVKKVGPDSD
Xlp53, sequence (Q7T1D0 entry or part of it): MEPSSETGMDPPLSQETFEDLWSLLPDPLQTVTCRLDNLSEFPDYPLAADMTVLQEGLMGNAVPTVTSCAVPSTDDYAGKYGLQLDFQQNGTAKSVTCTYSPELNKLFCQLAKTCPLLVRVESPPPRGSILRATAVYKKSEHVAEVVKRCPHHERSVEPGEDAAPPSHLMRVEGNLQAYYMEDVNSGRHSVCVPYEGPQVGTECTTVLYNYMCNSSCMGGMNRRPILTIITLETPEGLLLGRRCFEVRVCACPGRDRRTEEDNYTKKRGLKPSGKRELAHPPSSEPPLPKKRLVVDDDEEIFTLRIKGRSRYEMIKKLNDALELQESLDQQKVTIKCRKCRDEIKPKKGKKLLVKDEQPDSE

With CGCGGACATGTGCGGACATGTCCCGC, the binding signal with Dmp53 stood at 0.23 delta log10 Kd; in the test with Drp53, 0.54 delta log10 Kd; with Hsp53, 0.49 delta log10 Kd; in the test with Xlp53 it was 0.57 delta log10 Kd; with ΔNp63α, 0.3 delta log10 Kd; with ΔNp63β, 0.46 delta log10 Kd. In addition, the binding signal in the test with ΔNp63γ was 0.49 delta log10 Kd; in the test with ΔNp73β it was 0.65 delta log10 Kd; with Mmp53, 0.36 delta log10 Kd; with p73CT, 0.53 delta log10 Kd.
With CGCGGACATGACCGGACATGTCCCGC, the binding signal worked out at 0.24 delta log10 Kd in the test with Dmp53; 0.42 delta log10 Kd in the test with Hsp53; 0.43 delta log10 Kd with Xlp53; 0.43 delta log10 Kd in the test with ΔNp63α; 0.62 delta log10 Kd with ΔNp63β; 0.72 delta log10 Kd with ΔNp63γ. In addition, the binding signal in the test with ΔNp73β was 0.78 delta log10 Kd; with p73CT, 0.57 delta log10 Kd.
For CGCGGACATGTCAGGACATGTCCCGC, the binding signal with Dmp53 was found to be 0.14 delta log10 Kd; with Drp53, 0.32 delta log10 Kd; with Hsp53, 0.31 delta log10 Kd; with Xlp53 it was 0.27 delta log10 Kd; with ΔNp63α it was 0.09 delta log10 Kd; in the test with ΔNp63β, 0.13 delta log10 Kd. For the same sequence, the binding signal with ΔNp63γ came out at 0.13 delta log10 Kd; with ΔNp73β, 0.27 delta log10 Kd; with Mmp53 it was 0.2 delta log10 Kd; with p73CT, 0.2 delta log10 Kd.
For the sequence CGCGGACTTGTCCGGACATGTCCCGC, the binding signal with Dmp53 came to 0.36 delta log10 Kd; with Drp53, 0.3 delta log10 Kd; with Hsp53, 0.14 delta log10 Kd; with Xlp53 it was 0.16 delta log10 Kd; with ΔNp63α, 0.06 delta log10 Kd; in the test with ΔNp63β it was 0.27 delta log10 Kd. The binding signal is 0.41 delta log10 Kd in the test with ΔNp63γ, 0.36 delta log10 Kd with ΔNp73β, 0.24 delta log10 Kd in the test with Mmp53 and 0.45 delta log10 Kd with p73CT.
As to CGCGGATATGTCCGGACATGTCCCGC, the binding signal with Dmp53 was found to be 1.01 delta log10 Kd; in the test with Drp53, 0.58 delta log10 Kd; with Hsp53, 0.56 delta log10 Kd; with Xlp53 it was 0.62 delta log10 Kd; in the test with ΔNp63α, 0.68 delta log10 Kd; with ΔNp63β it was 0.85 delta log10 Kd. Besides, the binding signal in the test with ΔNp63γ was determined as 0.97 delta log10 Kd; with ΔNp73β it was 1.04 delta log10 Kd; with Mmp53, 0.34 delta log10 Kd; with p73CT it was 1.06 delta log10 Kd.
On to CGCTGACATGTCCGGACATGTCCCGC, for which the binding signal with Dmp53 worked out at 0.02 delta log10 Kd; in the test with Drp53 it was 0.22 delta log10 Kd; with Hsp53, 0.16 delta log10 Kd; with Xlp53 it was 0.13 delta log10 Kd; with ΔNp63α, 0.08 delta log10 Kd; with ΔNp63β it was 0.1 delta log10 Kd. Moreover, the binding signal turned out to be 0.1 delta log10 Kd in the test with ΔNp63γ, 0.11 delta log10 Kd with ΔNp73β, 0.18 delta log10 Kd in the test with Mmp53 and 0.09 delta log10 Kd in the test with p73CT.
For the sequence CGCGTACATGTCCGGACATGTCCCGC, the binding signal with Dmp53 came out at 0.12 delta log10 Kd; with Drp53, 0.21 delta log10 Kd; with Hsp53 it was 0.21 delta log10 Kd; in the test with Xlp53 it was 0.13 delta log10 Kd; with ΔNp63α, 0.08 delta log10 Kd; in the test with ΔNp63β it was 0.23 delta log10 Kd. In addition, the binding signal is 0.21 delta log10 Kd with ΔNp63γ, 0.24 delta log10 Kd in the test with ΔNp73β, 0.19 delta log10 Kd with Mmp53 and 0.24 delta log10 Kd with p73CT.
